High-throughput results from PubChem BioAssay.
Only some compounds are listed: those with a hit (about 21% of all), similar ones and a draw of the others.
Giardia FBPA inh = qHTS Assay for Inhibitors of Fructose-1,6-bisphosphate Aldolase from Giardia Lamblia. A8B2U2. Potency, µM (titrated, usually from 59.6 µM), for inactives: at the highest dose activity, negative = inhibition, most hits filed as inhibitors. 290,000 tested, 0.71% active. purified Giardia FBPA; further: potency means the concentration at half of the fitted maximal effect; on the % scale 0 is the no-effect control and ±100 the full control effect; nearly all actives have a fitted effect of over 55% in size
Target sequence (A8B2U2 whole entry, looked up): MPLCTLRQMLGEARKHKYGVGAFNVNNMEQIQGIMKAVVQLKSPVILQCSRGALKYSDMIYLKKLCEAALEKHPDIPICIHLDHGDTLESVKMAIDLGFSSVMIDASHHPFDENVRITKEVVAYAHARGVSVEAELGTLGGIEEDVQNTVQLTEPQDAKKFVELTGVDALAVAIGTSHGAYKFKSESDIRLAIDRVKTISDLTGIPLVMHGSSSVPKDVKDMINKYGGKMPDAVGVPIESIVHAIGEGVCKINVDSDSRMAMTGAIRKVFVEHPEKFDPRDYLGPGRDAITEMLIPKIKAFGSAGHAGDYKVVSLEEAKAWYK
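40 nM FBPA preincubated 10 min at RT with compound (up to 57.5 uM final), then substrate plus GAPDH/TPI/NAD/arsenate coupling and diaphorase/resazurin added. Fluorescence read after 20 min at RT, 525/598 nm.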
Pf growth 96h = Primary qHTS for delayed death inhibitors of the malarial parasite plastid, 96 hour incubation | P. falciparum luciferase reporter growth, 96 h | Potency, µM (top dose mostly 28.7 µM), for the others: at the top dose activity change, negative = inhibition, most hits filed as inhibitors | 320,000 tested, 6.9% active | AID 504834, 2011; further: potency means the concentration at half of the fitted maximal effect; on the % scale 0 is the no-effect control and ±100 the full control effect
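Erythrocytes infected with luciferase-expressing P. falciparum were dispensed at 2% hematocrit and 0.05% parasitemia (final), then incubated with compounds 96 hours at 37 C in 5% CO2. Luminescence after detection reagent addition reported growth.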
Shiga toxin inh = A qHTS for Small Molecule Inhibitors of Shiga Toxin; 290,000 tested, 9.2% active; AID 2315, 2010; Vero cells, Shiga toxin protein synthesis inhibition reporter; inhibition, % at 38.7 µM; in the data active means inhibition mostly above about 28%, no sharp cut-off; inactive means mostly below about 43%; further: 0% is about no effect
NS1 function inh = qHTS Assay for Inhibitors of Influenza NS1 Protein Function | Potency, µM (titrated, usually from 46.1 µM), inactives show top-dose activity, positive = more growth | 270,000 tested, 0.4% active; calls by dose curve; further: potency means the concentration at half of the fitted maximal effect; actives are rising curves; nearly all actives have a fitted effect of over 50% in size
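S. cerevisiae expressing influenza A NS1, grown in glucose, washed, then diluted 1:100 into pH 6.0 -URA galactose medium with 23 nl compound. Growth recovery read as OD600; NS1-free strain serves as control.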
Pf growth 48h = Primary qHTS for delayed death inhibitors of the malarial parasite plastid, 48 hour incubation; P. falciparum luciferase growth in erythrocytes, 48 h; Potency, µM (titrated, usually from 28.7 µM), inactives show at the highest dose activity change, negative = inhibition, actives largely listed as inhibitors; 310,000 tested, 5.9% active; AID 504832, 2011; further: potency means the concentration at half of the fitted maximal effect; on the % scale 0 is the no-effect control and ±100 the full control effect
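Luciferase-expressing P. falciparum in infected erythrocytes (2% hematocrit, 0.1% parasitemia final) in RPMI 1640/0.5% Albumax were exposed to compound for 48 hours at 37 C, 5% CO2; growth read as luminescence.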
CHX counter = Cycloheximide Counterscreen for Small Molecule Inhibitors of Shiga Toxin; cell reporter, cycloheximide protein synthesis inhibition counterscreen; max response, %; 300,000 tested, 12% active; in the data active means max response mostly above about 13%, no sharp cut-off; inactive means mostly below about 14%; further: read at 38.3 µM for the half of the compounds with a filed dose; 0% is about no effect
* marks the source's active call; other numbers are inactive results; ? = inconclusive; · = no result shown; + = active, no number; [ ] = another dose, or the depositor's remark. Unless noted, the call rests on the fitted dose curve; in most records, active means well fitted curve in the direction sought with a large enough effect; inconclusive means small, poorly fitted or top-dose-only effect, or another doubt; inactive means no such curve, though single readings can be large; an effect the other way counts as inactive or inconclusive.

SMILES | Giardia FBPA inh | Pf growth 96h | Shiga toxin inh | NS1 function inh | Pf growth 48h | CHX counter
COc1cccc(CN2CC(C(=O)NCCCc3ccncc3)CCC2=O)c1 (configuration not stated) | · | 12µM* | -10 | 4% | 11% | -4
COc1cccc(C(=O)NCCS(=O)(=O)N(C)Cc2ccccc2)c1 | · | 16% | · | · | 19% | ·
Fc1ccccc1-c1nc(-c2cnccc2C(F)(F)F)no1 | 4% | ? | 34 | 0% | ? | 15*
CCOC(=O)c1c(CSc2ccccc2)n(C)c2cc(Br)c(O)c(CN(C)C)c12 | -10% | ? | -4 | 3% | 9.3µM* | -4
Nc1scn[n+]1Cc1cccc2cccnc12 | -18% | ? | 5 | -6% | ? | 5
CN(CC(=O)Nc1c(Cl)cccc1Cl)C(=O)CNC(=O)c1ccc2c(c1)OCO2 | · | 45% | · | · | 32% | ·
Cc1csc(NC(=O)c2ccc(COc3ccccc3)o2)n1 | -5% | 73% | 90* | -33% | 75% | 49*
Oc1ccc(Cl)cc1CNCC1CCCO1 (configuration not stated) | -3% | · | -11 | ? | -22% | -2
CCN(CC)c1ccc(NC(=S)NCC2CCCO2)cc1 (configuration not stated) | -5% | ? | 101* | -4% | -21% | 28*
CC(=O)Nc1ccc(C(=O)CSc2nnnn2C(C)C)cc1 | -13% | ? | 81* | -4% | 27% | 21*
COc1cc(-c2nn3c(Cc4ccccc4)nnc3s2)cc(OC)c1OC | 14% | 43% | -6 | -38% | 10µM* | -1
COc1cccc(O)c1CN1CCCC(C(=O)c2ccccc2SC)C1 (configuration not stated) | 2% | 0% | -5 | -2% | ? | -2
Cc1cccc(-c2noc(CN(C(=O)c3ccc4c(c3)OCO4)C(C)C)n2)c1 | -4% | · | -19 | -30% | 5% | -2
CCN(CC)S(=O)(=O)c1ccc(OC)c(NC(=O)CSc2ccccc2)c1 | -5% | ? | 7 | 0% | -16% | -2
CN1CCC(N(C)S(=O)(=O)c2ccc(NC(=O)Cc3ccc(F)cc3)cc2)CC1 | · | ? | · | · | -4% | ·
CCc1ccc(N(CC(=O)NC(C)(C)C)C(=O)CNC(=O)c2cccs2)cc1 | 6% | 19% | 33 | 24% | ? | -3
COc1cccc(Nc2ncnc3c2cnn3-c2cccc(C)c2)c1 | ? | 52% | 78* | 8% | 71% | 27*
Cc1ccc(N2CC(C(=O)Nc3nc4ccc(S(C)(=O)=O)cc4s3)CC2=O)cc1 (configuration not stated) | -6% | ? | 13 | -22% | ? | 4
Cc1ccc(C)c(NC(=S)N/N=C2\CCc3ccccc32)c1 | 8% | 5.2µM* | 14 | -1% | 51% | 14
CCCCn1c(O)c(N=NC(=O)c2ccco2)c2ccccc21 | 0% | ? | 86* | 2% | ? | 66*
COc1ccc(S(=O)(=O)N2CCc3ccccc32)cc1C(=O)OCC(=O)c1c(N)n(C)c(=O)n(C)c1=O | -8% | -15% | 1 | 4% | 4.1µM* | -3
CCOCCCNC(=O)c1ccc2nc(-c3ccc(OC)c(OC)c3)c(-c3ccc(OC)c(OC)c3)nc2c1 | 7% | 14% | 3 | -3% | 3.7µM* | -2
CC(=O)c1ccc(OCC(=O)N2CCN(S(=O)(=O)c3ccc(C)cc3C)CC2)cc1 | 5% | 9.3µM* | -11 | -3% | ? | -3
Cc1ccc(NC(=O)c2ccc(S(=O)(=O)C(F)F)cc2)c(C)c1 | -15% | -5% | + | -3% | 25% | 28*
Cc1ccc(CCNC(=O)CCCn2nc(C)c3c(C)n(-c4ccc(C)cc4)nc3c2=O)cc1 | 12% | ? | -3 | 9% | 1% | 2
SMILES | Giardia FBPA inh | Pf growth 96h | Shiga toxin inh | NS1 function inh | Pf growth 48h | CHX counter
CCOc1ccc(Cl)cc1S(=O)(=O)N1CCC(C(=O)NCc2cccnc2)CC1 | -1% | 4% | 7 | 3% | -1% | -7
c1ccc2nc(N3CCOCC3)cnc2c1 | 5% | ? | 18 | 13% | · | 17*
Cc1cc(C)nc(SCC(=O)N2CCOCC2)n1 | -1% | -11% | -10 | 4% | · | -1
Cc1ccc(N2C(=O)C3NN=C(C(=O)OCc4ccccc4)C3C2=O)c(C)c1 (configuration not stated) | -3% | -4% | 15 | -6% | 4% | -4
CN(C)C(=O)c1c(NC(=O)c2ccco2)sc2c1CCCCC2 | -1% | -18% | 29 | -1% | 8% | 16*
CCOc1ccc(NC(=S)c2ccc3ccccc3n2)cc1 | 18% | 14% | 38* | -5% | 46% | 24*
CC(C)[C@H](NC(=O)c1ccccc1Cl)C(=O)Nc1nc(-c2ccccn2)cs1 | ? | ? | 41 | -38% | 9.3µM* | 8
